PI5P4Ka inh: blocks human PI5P4K alpha kinase activity; P48426; PI5P4Kalpha enzyme, ADP-Glo luminescence, 60 min; hits give low values; max response, %; 330,000 compounds, 1.2% hits; active = max response of -50% or lower; inconclusive = between -30% and -50%; inactive = -30% or higher; note: value at the top dose of about 77 µM; % is set by controls: 0 for no effect and ±100 for the full control effect
Target sequence (P48426 whole entry, looked up): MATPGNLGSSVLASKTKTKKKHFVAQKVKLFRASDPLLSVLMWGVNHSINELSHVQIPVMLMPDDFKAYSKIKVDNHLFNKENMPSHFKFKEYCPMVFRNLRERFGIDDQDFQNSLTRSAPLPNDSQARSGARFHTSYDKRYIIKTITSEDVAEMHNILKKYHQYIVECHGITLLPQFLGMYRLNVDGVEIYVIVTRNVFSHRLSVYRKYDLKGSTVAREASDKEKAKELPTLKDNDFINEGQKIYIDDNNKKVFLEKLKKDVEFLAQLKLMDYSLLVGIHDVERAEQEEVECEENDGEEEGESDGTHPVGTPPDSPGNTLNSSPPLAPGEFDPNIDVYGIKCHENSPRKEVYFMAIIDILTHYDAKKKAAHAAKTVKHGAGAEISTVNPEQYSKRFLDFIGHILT
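Enzyme plus substrate dispensed, test compounds pinned in, then ATP (5 microM final) added. After 60 min at RT, ADP-Glo reagent 1 for 45 min and reagent 2 for 30 min preceded luminescence imaging.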
WRN inhibitor: WRN helicase (human) inhibition. Q14191. WRN helicase unwinding, fluorescent forked duplex, kinetic. Potency, µM (highest dose often 114 µM), for inactives: at the top dose activity change, negative = inhibition, actives largely listed as inhibitors. 360,000 compounds, 0.46% hits; note: potency is the fitted concentration of half-maximal effect; % is set by controls: 0 for no effect and ±100 for the full control effect; nearly all actives have a fitted effect of over 55% in size
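WRN at 20 nM final preincubated with compound 15 min at room temperature; reaction started with 100 nM fluorophore/quencher forked duplex oligonucleotide and 2 mM ATP final. Unwinding followed kinetically by red fluorescence (ex 525, em 598 nm).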
POLK inh: blocks human DNA polymerase kappa activity. purified Pol kappa, fluorescent DNA synthesis assay, 10 min. Q9UBT6. 400,000 compounds, 0.53% hits. AID 588579. Potency, µM (highest dose often 107 µM), for inactives: at the highest dose activity, negative = inhibition, actives largely listed as inhibitors; note: potency is the fitted concentration of half-maximal effect; % is set by controls: 0 for no effect and ±100 for the full control effect
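10 nM Pol kappa was preincubated with compounds for 15 min at room temperature. Reaction started with 50 nM (final) substrate. Fluorescence read kinetically at 0 and 10 min.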
POLI inh: blocks human DNA polymerase iota activity. 390,000 compounds, 1% hits. AID 588590. Pol iota fluorescent replication assay, 10 min. Potency, µM (highest dose often 115 µM), inactives show at the highest dose activity, negative = inhibition, usual class: inhibitors; note: potency is the fitted concentration of half-maximal effect
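Fluorescent replication assay read twice, at 0 min and 10 min after adding 50 nM (final) substrate. Enzyme (10 nM) and compounds were first incubated 15 min at room temperature; enzyme-free buffer wells were negative controls.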
POLH inh: inhibitors of human DNA polymerase eta; Q9Y253; recombinant Pol eta, fluorescent DNA replication assay; Potency, µM (series often up to 114 µM), without a hit: at the top dose activity change, negative = inhibition, hits mostly inhibitors; 390,000 compounds, 1.2% hits; note: potency is the fitted concentration of half-maximal effect; % is set by controls: 0 for no effect and ±100 for the full control effect
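Fluorescent replication assay: 50 nM final substrate added after a 15 min room-temperature compound preincubation with 10 nM enzyme. Signal taken at 0 min and again at 10 min.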
Pol beta inh: inhibitors of human DNA polymerase beta. Pol beta primer extension/strand displacement, fluorescence kinetic. 340,000 compounds, 1.3% hits. Potency, µM (top dose mostly 114 µM), inactives show at the highest dose activity change, negative = inhibition, most hits filed as inhibitors. AID 485314. P06746; note: potency is the fitted concentration of half-maximal effect; % is set by controls: 0 for no effect and ±100 for the full control effect
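Curves were derived by four-parameter Hill fits of normalized qHTS data. The kinetic fluorescent primer-extension read was taken at 0 and 10 min after 50 nM substrate, following a 15 min room-temperature preincubation of 10 nM enzyme with compounds.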
The depositor's hits bear a star; ? = inconclusive; / = not tested or not shown; ! = not confirmed by another sample; [ ] = another dose, or the depositor's remark. An excerpt weighted towards active compounds, which were near 2.8% of everything screened. Unless noted, calls come from the whole dose curve; as a rule, active = well fitted curve in the direction sought with a large enough effect; inconclusive = small, poorly fitted or top-dose-only effect, or another doubt; inactive = no such curve, though single readings can be large; an effect the other way counts as inactive or inconclusive.

SMILES | PI5P4Ka inh | WRN inhibitor | POLK inh | POLI inh | POLH inh | Pol beta inh
CCN1/C(=C/c2ccc3ccccc3[n+]2CCCS(=O)(=O)[O-])C=Cc2cc(C)ccc21 | -28 | -15% | -42% | -12% | -8% | -21%
Cc1ccc2oc(-c3ccc(NC(=O)COc4ccccc4)cc3O)nc2c1 | / | / | -8% | 89µM* | / | /
Cn1c2ccccc2c2cc(/C=N/NC(=O)c3ccc(N)cc3)ccc21 | -6 | -4% | ? | ? | ? | 10µM*
CCCCNC(=O)c1sc(=S)n2c1[nH]c(=O)c1ccc(C(=O)NCCc3ccc(OC)c(OC)c3)cc12 | 5 | -17% | ? | 14µM* | 18µM* | ?
COc1ccc(OC)c(/C=C2\Cc3ccccc3C2=O)c1 | / | / | -21% | -1% | / | /
CCCN(C)CCCOc1cc2nc(N3CCCN(C)CC3)nc(NC3CCN(C)CC3)c2cc1OC | / | / | -3% | ? | / | /
CCCCN1C(C(=O)Nc2ncccn2)=C(O)c2ccccc2S1(=O)=O | -8 | -12% | -9% | 122% | -10% | 22%
Cc1cccc(NC(=O)CCc2nc3sc4c(c3c(=O)[nH]2)CCCC4)c1 | 1 | -2% | 0% | 17% | ? | /
COc1ccccc1NC(=O)CSc1nc2ncccc2[nH]1 | / | 1% | -7% | 28% | -8% | 35µM*
Cc1ccccc1OCC(=O)NNC(=O)c1ccc(-c2ccccc2)cc1 | / | -24% | -20% | 79µM* | -2% | ?
CCc1cc(=O)oc2cc(C)c(CN3CCCC(C)C3)c(O)c12 (stereo unspecified) | / | 35µM* | 10µM* | 3.5µM* | 35µM* | 3.2µM*
N=c1c(C(=O)NCc2ccccc2)cc2c(=O)n3ccccc3nc2n1Cc1ccco1 | 0 | -6% | -2% | 4% | ? | ?
Cc1ccccc1OCC(=O)OCc1cc(=O)n2nc(-c3cccs3)sc2n1 | / | / | -21% | ? | -15% | ?
CCOC(=O)C1=CCN(S(=O)(=O)c2ccc(C)cc2)C1c1ccccc1 (stereo unspecified) | 10 | -10% | / | / | / | /
CCc1ccc(CNC(=O)C2CCCN(c3nn4c(=O)cc(C)nc4s3)C2)cc1 (stereo unspecified) | 0 | 2% | -2% | 18% | 2% | 12%
CCn1cc(C(=O)Nc2ncccc2O)c(=O)c2cc(F)c(N3CCN(C(=O)c4ccco4)CC3)cc21 | 2 | -2%[11.6 µM] | -29% | 71µM* | -2% | -20%
NC(=O)COC(=O)c1cc(-c2ccco2)nc2ccccc12 | -28 | -9%[11.6 µM] | ? | ? | 45µM* | ?
OCCNc1c2ccccc2nc2ccccc12 | -5 | -4%[11.6 µM] | ? | ? | -14% | 18µM*
CCOC(=O)C1=C(C)Nc2ccccc2N/C1=N\S(=O)(=O)c1cc(C(=O)O)ccc1Cl | -3 | -6%[11.6 µM] | -22% | ? | 35µM* | /
CCOc1ccccc1NC(=O)C1CCN(S(=O)(=O)c2c(C)noc2/C=C/c2ccc(C)cc2)CC1 | / | / | -4%[60.1 µM] | 6% | -19% | -29%
Cc1ccc(NC(=O)CSc2nnc(-c3ccco3)c(-c3ccco3)n2)cc1 | -75* | 40µM* | 40µM* | 11µM* | 11µM* | 14µM*
O=C(NC(=S)N1CCN(c2nc(-c3ccccc3)cs2)CC1)c1cncc(Br)c1 | -13 | -10% | -14% | -2% | -1% | -2%
O=C(c1cccs1)N1CCN(Cc2ccncc2)CC1 | -4 | -14% | 4% | ? | 2% | 1%
CCOC(=O)C1=C(C)N=c2s/c(=C\c3ccc(OCC(=O)O)c(OC)c3)c(=O)n2C1c1ccc(OC)cc1 (stereo unspecified) | -61* | -10% | -9% | ? | ? | 15%
CC(C)c1ccc(C2CC(=O)N3CN(Cc4ccco4)CSC3=C2C#N)cc1 (stereo unspecified) | -21 | -7% | -14% | ? | -11% | -5%
SMILES | PI5P4Ka inh | WRN inhibitor | POLK inh | POLI inh | POLH inh | Pol beta inh
O=C(Cc1ccc(Cl)cc1)Nc1cccc(C(=O)Nc2ccccc2C(=O)O)c1 | ? | 89µM* | -30% | 79% | ? | 6%
COc1ccc(NC(=O)CSc2ccc3nnc(-c4ccccn4)n3n2)c(OC)c1 | -5 | -30% | -5% | 22% | -12% | 1%
Cc1ccc(C)c(N2CCN(C(=O)CCn3c(=O)c4cccn4c4cccnc43)CC2)c1 | / | / | -13% | 12% | -12% | -3%
COc1ccc(C(CCN2CCCCC2)c2c(OC)cc(OC)c3c(-c4ccccc4)cc(=O)oc23)cc1 (stereo unspecified) | -2 | -2% | 5% | -17% | -6% | -23%
CC(=O)Nc1ccc(OCCOc2ccc(/C=C3/C(=N)N4C=CSC4=NC3=O)cc2)cc1 | ? | 4% | 1%[60.1 µM] | ? | 6% | -9%
COc1ccc(NC(=O)COC(=O)CN2C(=O)C3CCCCC3C2=O)cc1OC (stereo unspecified) | 7 | -11% | -12% | ? | -5% | /
O=S(=O)(c1ccc(-c2n[nH]c(=S)o2)cc1)N1CCCC1 | -83* | -20% | -4% | 60% | -17% | 53%
O=C1CNC(=O)/C(=C/c2ccco2)N1 | 1 | -13% | 79µM* | ? | -1% | -15%
O=c1cc(S(=O)(=O)Cc2ccccc2)[nH]c(=O)[nH]1 | -66* | -4% | -6% | -8% | -6% | /
O=C(Nc1nc2c(s1)CN(Cc1ccccc1)CC2)C1CCC1 | 4 | -1% | -3% | 136% | -20% | 8%
Nc1nonc1C(=O)N/N=C/c1ccc(-c2cccc(C(=O)O)c2)o1 | / | / | / | / | / | 18µM*
CCOC(=O)/C(C#N)=C\c1cc(OC)c(OC)cc1[N+](=O)[O-] | -70* | -25% | -1% | -10% | 1% | 6%
O=S(=O)(O)c1cccc(N=Nc2c(O)ccc3ccccc23)c1 | -54* | -15% | -11% | 11% | ? | ?
CC1=NNC(=O)C1Oc1ccccc1 (stereo unspecified) | 0 | 2% | -9% | 25µM* | -8% | -2%
COc1cc(NC(=O)c2ccc([N+](=O)[O-])o2)ccc1NC(=O)c1ccco1 | -1 | 5% | 1% | -3% | 4% | 0.35µM*
COc1ccc(C(=O)COC(=O)CCNS(=O)(=O)c2ccccc2)c(OC)c1 | ? | 0%[11.6 µM] | -22% | 50µM* | ? | /
COc1ccccc1CNC(=O)CCNS(=O)(=O)c1ccc2[nH]c(=O)oc2c1 | 3 | -4%[11.6 µM] | -24% | -21% | 79µM* | ?
O=C(Nc1ccccc1)c1cccc(NC(=O)c2ccco2)c1 | 3 | -2% | -7% | 24% | -19% | /
CCOc1cc(/C=C2\N=C(SCC)SC2=O)cc([N+](=O)[O-])c1OC(C)=O | -68* | -22% | ? | ? | 45µM* | 16µM*
CCN(CC)S(=O)(=O)c1cccc(C(=O)N/N=C/c2cccc(O)c2O)c1 | -13 | ? | -42% | 20µM* | -5% | 8%
